The structures appear in SMILES notation. Several values for one entry are separate records, joined by “and”; a condition that tells them apart may be missing. Equal entries are not always repeated. Inconclusive results are not listed. Unmarked numbers belong to inactive results. Activity calls are given as the source filed them. Calls follow the shape of the dose curve; as a rule, active = well fitted curve in the direction sought with a large enough effect; inconclusive = small, poorly fitted or top-dose-only effect, or another doubt; inactive = no such curve, though single readings can be large; an effect the other way counts as inactive or inconclusive. Peptide text beside a SMILES is read from it. * marks the point of attachment. Cbz = O=C(OCc1ccccc1)*

The record followed here is PubChem BioAssay (NCATS).

Assay [1] is described as follows: Viability qHTS for spleen associated tyrosine kinase inhibitor (SYKi) naive MV4-11 cells (AID 1963823). Also: nearly all actives have a fitted effect of over 40% in size. Summed up: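 SYK inhibitor-naive MV4-11 cells, 500 per well, exposed to compounds for 72 hr at 37 C, 5% CO2. Viability read as CellTiter-Glo luminescence after 10 min at room temperature.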
On the technique in general: In qHTS, concentration-response curves come from the screen itself.

Assay [2] can be described thus: Viability qHTS for spleen associated tyrosine kinase inhibitor (SYKi) drug resistant MV4-11 cells (AID 1963824). Also: nearly all actives have a fitted effect of over 35% in size. In short, it runs like this:
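SYK inhibitor-resistant MV4-11 AML cells, 500 per well, added to predispensed compounds and incubated 72 hr at 37 C, 5% CO2. Viability measured by CellTiter-Glo luminescence after 10 min at room temperature.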

Assay [3] is described as follows: Quantitative highthroughput screen to assess conditional lethalithy of NOMO1 cells grown in RPMI1640 with untreated serum (RPMI+s) (AID 1963876). Also: nearly all actives have a fitted effect of over 35% in size.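 As to Viability: 100% = DMSO wells and 0% = empty wells without cells.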 In short, it runs like this: (§1)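 Each medium arm—HPLM with 10% dialyzed FBS, or RPMI1640 with 5 mM glucose and 10% untreated or dialyzed FBS—was screened against an 11-point, 3-fold compound titration for 48 h at 37 °C, with CellTiter-Glo luminescence as endpoint.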

A short description of assay [4]: Quantitative highthroughput screen to assess conditional lethalithy of NOMO1 cells grown in RPMI1640 with dialyzed fetal bovine serum (RPMI+ds) (AID 1963877). Also: nearly all actives have a fitted effect of over 30% in size.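 As to Viability: series mostly up to about 46 µM; 100% = DMSO control wells and 0% = empty wells.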 Summed up:
as §1

Assay [5] can be described thus: Quantitative highthroughput screen to assess conditional lethalithy of NOMO1 cells grown in Human Plasma-Like Medium with dialyzed fetal bovine serum (HPLM+ds) (AID 1963878). Also: nearly all actives have a fitted effect of over 35% in size.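 As to Viability: 100% = DMSO wells and 0% = empty wells on each plate.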 In short, it runs like this: as §1
Assay [6] in a line: Quantitative highthroughput screen to assess conditional lethalithy of P12 Ichikawa cells grown in Human Plasma-Like Medium with dialyzed fetal bovine serum (HPLM+ds) (AID 1963879). Also: nearly all actives have a fitted effect of over 35% in size. As to Viability: series mostly up to about 46 µM. To be noted: Potency: viability. Summed up:
as §1

Assay [7] is described as follows: Quantitative highthroughput screen to assess conditional lethalithy of P12 Ichikawa cells grown in RPMI1640 with dialyzed fetal bovine serum (RPMI+ds) (AID 1963880). Also: nearly all actives have a fitted effect of over 35% in size.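 As to Viability: 100% = DMSO wells and 0% = empty wells on each plate.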 To be noted: Potency: P12-Ichikawa viability. Summed up:
as §1

Assay [8] can be described thus: Quantitative highthroughput screen to assess conditional lethalithy of P12 Ichikawa cells grown in RPMI1640 with untreated serum (RPMI+s) (AID 1963881). Also: nearly all actives have a fitted effect of over 35% in size.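 As to Viability: series mostly up to about 46 µM; 100% = DMSO wells and 0% = empty wells without cells.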 Particulars: Potency: viability. In short, it runs like this:
as §1

A short description of assay [9]: Quantitative highthroughput screen to assess conditional lethalithy of SEM cells grown in Human Plasma-Like Medium with dialyzed fetal bovine serum (HPLM+ds) (AID 1963882). Also: nearly all actives have a fitted effect of over 35% in size. As to Viability: series mostly up to about 46 µM. In short, it runs like this: as §1
Assay [10] is described as follows: Quantitative highthroughput screen to assess conditional lethalithy of SEM cells grown in RPMI1640 with unreated serum (RPMI+s) (AID 1963883). Also: nearly all actives have a fitted effect of over 35% in size.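 As to Viability: 100% = DMSO wells and 0% = empty wells without cells.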 Summed up:
as §1

A short description of assay [11]: Quantitative highthroughput screen to assess conditional lethalithy of SEM cells grown in RPMI1640 with dialyzed fetal bovine serum (RPMI+ds) (AID 1963884). Also: nearly all actives have a fitted effect of over 35% in size.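 As to Viability: series mostly up to about 46 µM; 100% = DMSO control wells and 0% = empty wells without cells.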 In short, it runs like this:
as §1

Assay [12] is described as follows: Cellular viability qHTS for adrenocortical cancer (ACC) cell line SW-13 (AID 1963989). Also: nearly all actives have a fitted effect of over 65% in size.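 As to activity (max response): cells grown in serum-free medium with ITS supplement; % is scaled to controls: 0 for no effect and ±100 for the full control effect.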 Particulars: SW-13 ACC cells viability, CellTiter-Glo, 48 h; activity (max response): hits give low values. In short, it runs like this:
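Here, serum-free SW-13 cultures were dosed up to 46 uM. Following 48 h, ATP-dependent luminescence (CellTiter-Glo) reported viable cells, and logistic modeling produced IC50 values.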

Assay [13] is described as follows: Cellular viability qHTS for adrenocortical cancer (ACC) cell line NCI-H295R (AID 1963990). Also: nearly all actives have a fitted effect of over 60% in size.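 As to activity change, negative = viability loss: 0% = DMSO only wells and -100% = full killing with cytotoxic reference compound.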 Summed up:
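Viability of NCI-H295R after 48 h of treatment (final up to 46 uM) measured through cellular ATP luminescence.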
Potency is read from the fitted curve at half-maximal effect.

For the molecule `Cn1cc(C[C@@H](N)C(=O)O)c2ccccc21`, the viability (% of control) in assay [1] was 69.9% [at 9.25 µM]. For the same molecule, the viability, % of control in assay [2] is 75.4% [at 9.25 µM]. The Potency entry in assay [3], in assay [4], in [5], in assay [6], in assay [7] and in assay [8] was “inactive” throughout. For the same molecule, the Potency result in assay [9], in assay [10] and in assay [11] was “inactive” in each case. For the same molecule, the activity (max response) in assay [12] is -6.77%. Moreover, in assay [13], the activity change, negative = viability loss was -13.9% [at 9.17 µM].

For `CC(C)C[C@@H](C=O)NC(=O)[C@H](CC(C)C)NC(=O)[C@H](CC(C)C)NC(=O)OCc1ccccc1` (Cbz-Leu-Leu-Leu-aldehyde), the Potency in [1] is 833 nM (active); in assay [2] it was 1.05 µM (active); in [3], 743 nM (active); in [4], 2090 nM (active); in [5] it was 1480 nM (active); in [6], 2960 nM (active). Moreover, the Potency in assay [7] was 2640 nM (active); in [8], 1180 nM (active); in assay [9] it was 662 nM (active); in assay [10], 332 nM (active); in assay [11], 743 nM (active); in assay [12], 794 nM (active). The Potency in assay [13] was 1260 nM (active).

Turning to `COCCCOc1cc(C[C@@H](C[C@H](N)[C@@H](O)C[C@H](C(=O)NCC(C)(C)C(N)=O)C(C)C)C(C)C)ccc1OC`, the Potency entry in [1], in assay [3], in assay [4], in assay [5], in assay [6] and in [7] was “inactive” each time. The Potency result in [8], in [9], in assay [10], in assay [11] and in assay [13] was “inactive” each time. The Potency in [2] was 168 nM (active) and 5.9 µM (active). The activity (max response) in assay [12] was 6.05%.

On to `CCCCCCCCCCCCCC(=O)N[C@H](CO)[C@H](O)c1ccc([N+](=O)[O-])cc1`, for which the Potency in [1] is 26300 nM (active); in [2], 23.5 µM (active); in assay [3], 2350 nM (active); in assay [4] it was 2640 nM (active); in assay [5], 1660 nM (active); in assay [6] it was 3720 nM (active). Besides, the Potency was 2640 nM (active) in assay [7]; 2350 nM (active) in assay [8]; 1320 nM (active) in assay [9]; 743 nM (active) in assay [10]; 1320 nM (active) in assay [11]. Moreover, the activity (max response) in [12] is 0.392%. Also, the Potency result in [13] was “inactive”.

Take `CC(C)(C)c1cnc(CSc2cnc(NC(=O)C3CCNCC3)s2)o1`: the Potency in assay [1] is 296 nM (active); in [2], 0.332 µM (active); in assay [3], 1050 nM (active); in [4], 935 nM (active); in assay [5] it was 590 nM (active); in assay [6], 166 nM (active). Further, the Potency is 1320 nM (active) in assay [7]; 1180 nM (active) in assay [8]; 662 nM (active) in [9]; 935 nM (active) in assay [10]; 833 nM (active) in assay [11]; 631 nM (active) in [12]. Besides, the Potency in assay [13] is 7940 nM (active).

With `C#Cc1cccc(Nc2ncnc3cc(OC)c(OCCCCCCC(=O)NO)cc23)c1`, the Potency in assay [1] was 291 nM (active) and 372 nM (active); in assay [2], 231 nM (active) and 296 nM (active); in assay [3] it was 1050 nM (active); in [4], 662 nM (active); in assay [5], 372 nM (active); in [6], 235 nM (active). In addition, the Potency was 166 nM (active) in assay [7]; 235 nM (active) in assay [8]; 296 nM (active) in assay [9]; 209 nM (active) in assay [10]; 209 nM (active) in [11]; 1780 nM (active) in [12]. The Potency in assay [13] is 2000 nM (active).

As to `O=C(c1cncc(Br)c1)N1CCC(N2CCCC2)CC1`, the Potency entry in [1], in assay [2], in [3], in assay [4], in assay [5] and in assay [6] was “inactive” throughout. Moreover, the Potency result in assay [7], in [8], in [9], in [10], in assay [11] and in assay [13] was “inactive” each time. Further, in [12], the activity (max response) was 1.51%.

`COc1ccc(C2CNC(=O)C2)cc1OC1CCCC1` (centres undefined): in [1], the Potency was 525 nM (active). The Potency result in assay [2], in assay [3], in assay [4], in assay [5], in [6] and in assay [7] was “inactive” throughout. The Potency entry in assay [8], in assay [9], in [10], in [11] and in assay [13] was “inactive” each time. In addition, the activity (max response) in [12] is 1.73% and 4.14%.

For the molecule `Cc1cccc(-c2[nH]c(C(C)(C)C)nc2-c2ccc3c(c2)OCO3)n1`, the Potency is 2350 nM (active) in assay [1]; 1.46 µM (active) and 2.09 µM (active) in assay [2]; 8330 nM (active) in assay [3]; 9350 nM (active) in [4]; 10500 nM (active) in assay [5]; 9350 nM (active) in [6]. Moreover, the Potency is 11800 nM (active) in assay [7]; 10500 nM (active) in [8]; 8330 nM (active) in assay [9]; 9350 nM (active) in assay [10]; 9350 nM (active) in assay [11]; 7940 nM (active) in assay [12]. For the same molecule, in assay [13], the Potency was 4470 nM (active).

On to `Nc1nc(-c2nn(Cc3ccccc3F)c3ncccc23)nc(N)c1N1CCOCC1`, for which the Potency result in assay [1], in [2], in assay [3], in assay [4], in assay [5] and in assay [6] was “inactive” throughout. In addition, the Potency result in assay [7], in assay [8], in [9], in assay [10], in [11] and in assay [13] was “inactive” throughout. Moreover, the activity (max response) in assay [12] is 8.84%.

Take `CC1(C)CC(=O)c2c(C(F)(F)F)nn(-c3ccc(C(N)=O)c(NC4CCC(O)CC4)c3)c2C1` (centres undefined): the Potency in [1] is 20.9 nM (active); in assay [2], 0.0332 µM (active); in assay [3] it was 209 nM (active); in [4] it was 187 nM (active); in [5] it was 235 nM (active); in assay [6] it was 235 nM (active). The Potency in assay [7] was 148 nM (active); in [8], 148 nM (active); in [9], 148 nM (active); in assay [10], 148 nM (active); in assay [11], 148 nM (active); in assay [12], 224 nM (active). Further, the Potency in [13] is 447 nM (active).

Take `N#Cc1c(O)c2c(-c3ccc(-c4ccccc4O)cc3)csc2[nH]c1=O`: the Potency result in assay [1], in assay [2], in assay [3], in assay [4], in assay [5] and in assay [6] was “inactive” in each case. The Potency entry in assay [7], in assay [8], in assay [9], in assay [10], in assay [11] and in assay [13] was “inactive” each time. Moreover, the activity (max response) in assay [12] is 4.91%.

For the molecule `CC(C)C1CCC(C(=O)N[C@H](Cc2ccccc2)C(=O)O)CC1` (some centres undefined), the Potency entry in [1], in [2], in assay [3], in assay [4], in assay [5] and in [6] was “inactive” in each case. In addition, the Potency entry in [7], in assay [8], in assay [9], in assay [10], in assay [11] and in [13] was “inactive” each time. Further, in assay [12], the activity (max response) was 3.47% and 2.35%.
